LDHA inh = LDHA (human) enzyme inhibition. AID 1347041. P00338. purified LDHA, NADH/diaphorase-resazurin fluorescence; active compounds read low. 480,000 compounds, 0.15% hits. activity change, % (values are at about 110 or 230 µM); in the data active = activity change below about -30%; inconclusive = mostly about -25% to -30%;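 note: plate controls were DMSO wells for no effect and wells without enzyme for full effect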
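Human LDH5 (2 nM) was incubated with 0.06 mM NADH and 0.2 mM pyruvate for 5 min at room temperature in Tris pH 7.4. Remaining NADH was coupled through diaphorase/resazurin, and resorufin fluorescence was read at 0 and 20 min.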
D1 potentiator = potentiators of human D1 dopamine receptor. P21728. HEK293 TREx D1 cells, calcium flux, dopamine EC20 potentiation. potentiation, % at 10 µM. 360,000 compounds, 0.036% hits. AID 504651; in the data active = potentiation above about 30%; note: 0% is about no effect
Target sequence (P21728 whole entry, looked up): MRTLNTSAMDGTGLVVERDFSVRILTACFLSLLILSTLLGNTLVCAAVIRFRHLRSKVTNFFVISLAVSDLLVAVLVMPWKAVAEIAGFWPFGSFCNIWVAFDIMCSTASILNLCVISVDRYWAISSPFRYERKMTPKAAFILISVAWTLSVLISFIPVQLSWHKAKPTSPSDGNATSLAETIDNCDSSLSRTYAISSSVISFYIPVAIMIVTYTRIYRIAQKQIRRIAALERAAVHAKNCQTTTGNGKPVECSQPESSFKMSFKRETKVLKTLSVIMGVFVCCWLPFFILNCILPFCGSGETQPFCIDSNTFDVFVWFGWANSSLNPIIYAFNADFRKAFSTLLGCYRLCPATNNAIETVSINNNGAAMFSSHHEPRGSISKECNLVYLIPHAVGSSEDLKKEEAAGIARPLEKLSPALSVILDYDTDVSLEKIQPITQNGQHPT
TRHR agonist-1 = activates the human TRH receptor | TRHR cells, calcium flux fluo-8, FDSS agonist mode | activation, % at 2 µM | 360,000 compounds, 0.18% hits | AID 493084; in the data active = activation above about 30%; note: 0% is about no effect
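Read-out: compound-evoked intracellular calcium rise in TRHR cells, fluo-8 dye, kinetic FDSS fluorescence at 1 s/cycle following a 10-cycle baseline. Cells cultured overnight before dye loading (30 min–1.5 h, RT).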
D1 ag = activates the human D1 dopamine receptor; P21728; HEK293 T-REx D1 cells, calcium flux, agonist mode; activation, % at 2 µM; 360,000 compounds, 1% hits; AID 504660; in the data active = activation above about 30%; note: 0% is about no effect
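Inducible HEK293 T-REx D1 cells, force-coupled to calcium signalling, were plated at 4000 cells/well with tetracycline and held overnight at 30 C. After no-wash calcium dye loading, compound-evoked calcium rise over 180 s flagged agonists.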
TRHR enhancer-1 = allosteric enhancers of human TRH receptor; TRHR cells, fluo-8 calcium fluorescence, EC20 TRH enhancement; AID 493056; P34981; enhancement, % at 2 µM; 360,000 compounds, 0.66% hits; in the data active = enhancement above about 30%; note: 0% is about no effect
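TRHR-expressing cells loaded with fluo-8 calcium dye were read kinetically (ex 480/em 530) during compound addition, then stimulated with an EC20 of TRH (10 nM final). Enhancement of the Gq-mediated intracellular calcium response was scored.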
D1 antag = blocks dopamine activation of the human D1 receptor. P21728. HEK293 TREx D1 cells, calcium flux, dopamine EC80; active compounds read low. activity change, negative = inhibition, % at 10 µM. 360,000 compounds, 3.2% hits. AID 504652; in the data active = activity change below about -30%; note: % is set by controls: 0 for no effect and ±100 for the full control effect
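Antagonism measured as reduced calcium response to an EC80 dopamine addition following 180 s compound pre-read; cells were inducible HEK293 Trex D1 plated overnight at 30 C, read kinetically at 1 cycle/sec.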
TRHR enhancer-2 = human TRH receptor allosteric enhancement confirmation; 970 tested, under 10 active; activity change, negative = inhibition, % at 46.1 µM; shares compounds with TRHR enhancer-1; AID 493076; TRH receptor cell assay, enhancer confirmation qHTS;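 note: compound effect scored on response to added TRH at EC20 of 10 nM; 0% is about no effect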
TRHR agonist-2 = confirmation of human TRH receptor agonists; AID 493078; 970 compounds, 8% hits; TRHR-expressing cells, agonist activation read-out; Potency, µM (highest dose often 46.1 µM), for inactives: at the highest dose activation, hits mostly activators; shares compounds with TRHR enhancer-1; note: potency is the fitted concentration of half-maximal effect; 0% is about no effect; nearly all actives have a fitted effect of over 75% in size
Active calls of the source: *; ? = inconclusive; · = no result shown. An excerpt weighted towards active compounds, which were near 3.6% of everything screened. Unless noted, calls come from the whole dose curve; as a rule, active = well fitted curve in the direction sought with a large enough effect; inconclusive = small, poorly fitted or top-dose-only effect, or another doubt; inactive = no such curve, though single readings can be large; an effect the other way counts as inactive or inconclusive.

SMILES	LDHA inh	D1 potentiator	TRHR agonist-1	D1 ag	TRHR enhancer-1	D1 antag	TRHR enhancer-2	TRHR agonist-2
Cc1cc(OCc2n[nH]c(=S)n2C)ccc1Cl	0	·	·	·	·	·	·	·
O=C(OCc1ccccc1[N+](=O)[O-])c1nn(-c2ccc(F)cc2)c2c1CCC2	1	·	·	·	·	·	·	·
CCN(CC(=O)NC(C)C)Cc1cccc2cccnc12	6	·	·	·	·	·	·	·
COC(=O)c1ccc(NC(=O)Cn2nc(C)c3ccccc3c2=O)cc1	-3	0	0	12	0	-9	·	·
CCC(=O)Nc1ccc(S(=O)(=O)N2CCCCC2)cc1OC	1	0	1	2	44*	-4	-7	-1%
O=C(Cc1ccccc1)NCC(=O)N1CCCCC1	-2	0	1	3	43*	12	-3	1%
CCCCOc1ccc(C(=O)NCC(=O)NCCOc2ccccc2OC)cc1	-13	-2	0	1	74*	8	11	5%
COc1cc(C(=O)N2CCCCCCC2)ccc1OC1CCN(C(C)=O)CC1	-2	6	0	5	3	2	·	·
Cc1ccccc1OCC(O)CN1CCN(C)CC1 (stereo not drawn)	-1	-2	0	1	3	-10	·	·
Cc1cc(C=C2C(=O)c3ccccc3C2=O)c(C)n1-c1ccc(C(=O)O)cc1	-7	-2	5	2	49*	9	-10	?
CCOC(=O)c1cnc(-n2nc(C)cc2C)nc1Nc1ccc(OC)cc1	-6	-2	0	2	42*	-19	-3	?
NS(=O)(=O)c1ccc(CCNC(=O)C2CCC(Cn3c(=S)[nH]c4ccccc4c3=O)CC2)cc1 (stereo not drawn)	-15	0	-1	2	41*	-18	3	-1%
O=C(COC(=O)CCc1c[nH]c2ccccc12)Nc1ccc([N+](=O)[O-])cc1C(F)(F)F	-7	·	·	·	·	·	·	·
CC(NC(=O)c1nn(C)c(=O)c2ccccc12)c1ccc(Br)cc1 (stereo not drawn)	3	·	·	·	·	·	·	·
O=c1[nH]c2cc3ccccc3cc2nc1C(F)(F)F	-2	9	29	17	-4	-2	-2	?
Cc1ccc(C)c(Cn2c(-n3nc(C)cc3C)nc3c2c(=O)[nH]c(=O)n3C)c1	-6	·	·	·	·	·	·	·
COCCn1c(SCC(=O)N2CC(=O)Nc3ccccc32)nc2ccccc21	0	6	45*	0	7	-8	-6	-1%
Cc1ccc(C)c(NC(=S)Nc2cccnc2)c1	-4	-2	0	0	25	0	·	·
CNC(=O)CN(C)S(=O)(=O)c1ccc(OC)c(Cl)c1	-1	-2	0	0	75*	3	-4	-1%
Cc1ccc(C(=O)CN2C(=O)NC3(CCc4ccccc43)C2=O)s1 (stereo not drawn)	8	-1	-1	-1	58*	14	-2	-1%
CCc1ccc2nc(N3CCC(C(=O)NCCC(C)C)CC3)sc2c1	-1	0	0	1	0	9	·	·
Cn1c(NCCCO)nc2c1c(=O)n(Cc1cccc(Cl)c1)c(=O)n2C	-5	·	·	·	·	·	·	·
N#C/C(=C(/O)c1ccccc1F)c1nc2cc(C(F)(F)F)ccc2s1	0	-3	1	2	41*	-15	-1	-1%
Cc1ccc(Cl)c(OCCCCN(C)Cc2ccccc2)c1	-19	-12	0	3	4	-29	·	·
Cc1cccc(N(C)C(=O)Cn2cc(C#N)c3ccccc32)c1	4	·	·	·	·	·	·	·
SMILES	LDHA inh	D1 potentiator	TRHR agonist-1	D1 ag	TRHR enhancer-1	D1 antag	TRHR enhancer-2	TRHR agonist-2
O=C1c2ccccc2C(O)N1c1ccccc1 (stereo not drawn)	-5	-1	31*	2	-3	3	4	0%
Cc1ccc(NC(=O)COC(=O)C2CSC3(C)CCC(=O)N23)cc1S(=O)(=O)N1CCOCC1 (stereo not drawn)	-2	-7	2	4	42*	-38*	-3	-1%
O=C(CCCn1nnnc1CN1CCOCC1)N1CCC(c2ccccc2F)C1 (stereo not drawn)	0	1	0	4	0	10	·	·
CC(SCc1ccccc1)C(=O)Nc1ccccc1F (stereo not drawn)	-1	-5	0	3	56*	-1	1	0%
COc1ccc(OC)c(-c2cc(C(=O)Nc3ccc(C)c(C)c3)no2)c1	-5	-2	1	5	-8	-8	·	·
Cc1cc(-n2c(SCc3ccccc3F)nc3n[nH]c(C)c3c2=N)ccc1Cl	-14	-6	1	0	54*	-3	-11	1%
CCOC(=O)C1=C(Nc2ccccc2)O/C(=C\c2cc(F)ccc2F)C1=O	4	·	·	·	·	·	·	·
Cc1ccc(C(=O)NCC(=O)NCCc2c[nH]c3ccccc23)cc1	-2	·	·	·	·	·	·	·
CN(c1ccccc1)S(=O)(=O)c1nnc(NC(=O)c2ccccc2)s1	-15	5	-3	-2	5	-10	·	·
COc1cccc(CNC(=O)CCc2c(C)nc3c4c(C)cc(C)nc4nn3c2C)c1	-7	-3	-1	-2	4	-1	·	·
C=CCc1cc(C=O)cc(OCC)c1OCc1ccc(Cl)cc1	-2	2	0	6	45*	10	-3	1%
CCOc1ccc(S(=O)(=O)N2CCN(c3ccc(OC)cc3)CC2)c2cccnc12	10	-6	-2	3	44*	-1	0	1%
CCC(=O)NC1=C(NC(C)c2ccccc2)C(=O)c2ccccc2C1=O (stereo not drawn)	17	5	0	3	50*	5	-5	2%
COc1ccc(N(CC(=O)Nc2cccc(C(C)=O)c2)S(C)(=O)=O)cc1OC	-1	6	1	1	53*	-6	-8	0%
Cc1cccc(-n2ncc3c(N(C)C4CCCCC4)ncnc32)c1	-1	-2	-1	4	49*	-4	-6	0%
CN(CC(=O)NCc1ccc2c(c1)OCO2)S(=O)(=O)c1ccc(F)cc1	-5	2	0	1	43*	0	8	-1%
CCN1CCN(c2oc(COc3ccc(Cl)cc3Cl)nc2C#N)CC1	5	·	·	·	·	·	·	·
CCc1cc(=O)n2c([nH]c3ccccc32)c1C#N	13	8	7	3	0	0	·	·
Cc1nc(S(=O)(=O)N2CCN(C3c4ccccc4-c4ccccc43)CC2)cn1C	-7	6	1	5	43*	22	8	5%

Compound activity: PubChem, National Center for Advancing Translational Sciences (NCATS)
